In publication PMC10726135, “HNF4α isoforms regulate the circadian balance between carbohydrate and lipid metabolism in the liver”:
In all, about 18,000 sequences were measured (“log2 normalized intensity”: median about 0.36, highest 2% from about 7.3 on). Only a selection was taken, and the highest values are over-represented in it overall.

Each sequence was assayed against T1, HNF4alpha8 (COS-7 nuclear extract) (Homo sapiens, UniProt P41235-5 1-452) (assay: protein-binding microarray; COS-7 nuclear extract on double-stranded Agilent 4x180k PBM; binding buffer, salt, pH and temperature not given in the material; high values mean tight binding). Conditions: chain copies: 2; label: 3' end of strand 1 on the slide; dsDNA, one strand shown.
T1 sequence: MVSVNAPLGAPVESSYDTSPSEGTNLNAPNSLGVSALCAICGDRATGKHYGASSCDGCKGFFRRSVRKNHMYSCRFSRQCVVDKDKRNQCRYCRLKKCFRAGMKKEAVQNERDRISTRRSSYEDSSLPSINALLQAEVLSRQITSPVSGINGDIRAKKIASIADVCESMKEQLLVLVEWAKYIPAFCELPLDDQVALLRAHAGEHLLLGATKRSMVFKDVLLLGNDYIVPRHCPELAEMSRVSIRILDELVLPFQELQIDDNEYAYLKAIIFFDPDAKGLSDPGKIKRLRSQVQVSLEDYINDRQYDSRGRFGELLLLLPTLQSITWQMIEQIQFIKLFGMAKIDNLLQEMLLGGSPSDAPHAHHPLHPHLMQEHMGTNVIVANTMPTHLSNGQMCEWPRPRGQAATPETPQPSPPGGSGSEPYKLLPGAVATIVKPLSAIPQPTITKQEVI
How it was run: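 A custom Agilent SurePrint G3 4x180k array, spotted in quadruplicate with ~44,000 test sequences as ~60-nt oligonucleotides made double-stranded, was incubated with nuclear extracts. The extracts came from COS-7 cells transiently transfected by CaPO4 with a human HNF4α isoform expression vector. Bound HNF4α was imaged on an Agilent G2565CA scanner at 2-µm resolution, and the binding signal was taken as Agilent software's background-corrected, normalized gProcessedSignal.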

Question: For “GCCTAAGCAGGGCTAGACTTTAACCCCCTTGCCTAGGGAGATTAGAGTATCGGTCGA”, which binding signal is on record?
Answer: 6.24 log2 normalized intensity

Question: How did the binding signal turn out when “GGTCTCCTTGCCCCACCCCCCACCCCAGAAGCCTAGGGAGATTAGAGTATCGGTCGA” was run?
Answer: 6.87 log2 normalized intensity

Question: With “TTGAAGAAATGGTGGACTTTGTAGCTCAAAGCCTAGGGAGATTAGAGTATCGGTCGA” as the sequence, how does the binding signal read?
Answer: 4.79 log2 normalized intensity

Question: Which binding signal does the source give for “AATTCCCTGCAAGGACAAAGGTCATGTTTTGCCTAGGGAGATTAGAGTATCGGTCGA” here?
Answer: 7.11 log2 normalized intensity

Question: How did the binding signal turn out when “TCTACACTGCTTACCCTGCAGTGTGACCTTGCCTAGGGAGATTAGAGTATCGGTCGA” was run?
Answer: 4.68 log2 normalized intensity

Question: For “CTTTTTGACCTTGCAGTGGCAAGGCAAAAGGCCTAGGGAGATTAGAGTATCGGTCGA”, which binding signal is on record?
Answer: 2.28 log2 normalized intensity

Question: “GTTCTCTGGGCTTTTTGATCTTGTCACATTGCCTAGGGAGATTAGAGTATCGGTCGA” was tested. Which binding signal did it give?
Answer: 1.99 log2 normalized intensity

Question: With “TGATTATTTGTGAAGGCATTATTGGTGAAAGCCTAGGGAGATTAGAGTATCGGTCGA” as the sequence, how does the binding signal read?
Answer: 0.974 log2 normalized intensity

Question: For “TATTTACATACCTTAGGCTGTGCATATTGGGCCTAGGGAGATTAGAGTATCGGTCGA”, which binding signal is on record?
Answer: 0.994 log2 normalized intensity

Question: For “TCTTCAGGCTGGGGCCCCATCGACCTTTGCGCCTAGGGAGATTAGAGTATCGGTCGA”, which binding signal is on record?
Answer: 7.4 log2 normalized intensity

Question: With “GGAATTTGGACTTCAGCCCAGGCTGATTATGCCTAGGGAGATTAGAGTATCGGTCGA” as the sequence, how does the binding signal read?
Answer: 4.7 log2 normalized intensity

Question: With “TCAAATATTTGGATAATGTGCCCTTTGTACGCCTAGGGAGATTAGAGTATCGGTCGA” as the sequence, how does the binding signal read?
Answer: 7.39 log2 normalized intensity

Question: “TAGGCATGCAAACTTTGTTTAATGATTGCAGCCTAGGGAGATTAGAGTATCGGTCGA” was tested. Which binding signal did it give?
Answer: 0.0707 log2 normalized intensity

Question: For “TCCAGAATTGTGTGGTTATCTGTTGGGGAAGCCTAGGGAGATTAGAGTATCGGTCGA”, which binding signal is on record?
Answer: 2.14 log2 normalized intensity

Question: For “CAAATAACATTCCTAACATTCTTCCTCACAGCCTAGGGAGATTAGAGTATCGGTCGA”, which binding signal is on record?
Answer: -0.982 log2 normalized intensity

Question: “AGCAGCCTCAGTGGCTCACAAATGGAGTTTGCCTAGGGAGATTAGAGTATCGGTCGA” was tested. Which binding signal did it give?
Answer: 1.92 log2 normalized intensity

Question: How did the binding signal turn out when “ACCTCTCTGATGCCATGATAAGCAGTGTGGGCCTAGGGAGATTAGAGTATCGGTCGA” was run?
Answer: 0.716 log2 normalized intensity

Question: Which binding signal does the source give for “CATACTTCTTCCTGTTTGACCTTCGAACCCGCCTAGGGAGATTAGAGTATCGGTCGA” here?
Answer: 10.1 log2 normalized intensity

Question: Which binding signal does the source give for “AATTCCTTTCAAACTGTATTGCTCAATGTCGCCTAGGGAGATTAGAGTATCGGTCGA” here?
Answer: 0.181 log2 normalized intensity

Question: “GATAAAGCAGGTTGTACCTTGACCCAAGAAGCCTAGGGAGATTAGAGTATCGGTCGA” was tested. Which binding signal did it give?
Answer: 5.6 log2 normalized intensity

Question: “TGGCTGGGCCCTGACCTCAAGTGACCTTTGGCCTAGGGAGATTAGAGTATCGGTCGA” was tested. Which binding signal did it give?
Answer: 7.77 log2 normalized intensity

Question: Which binding signal does the source give for “CAGTGGGAGACAGGCATTAACCCTTTAGTGGCCTAGGGAGATTAGAGTATCGGTCGA” here?
Answer: 0.965 log2 normalized intensity

Question: With “CAATCAGCCTTAGGTATGCCCCATGGTAAGGCCTAGGGAGATTAGAGTATCGGTCGA” as the sequence, how does the binding signal read?
Answer: 1.49 log2 normalized intensity

Question: Which binding signal does the source give for “CTTTGGACTTTTGAACTAAGGCTGGAATGAGCCTAGGGAGATTAGAGTATCGGTCGA” here?
Answer: 3.69 log2 normalized intensity

Question: How did the binding signal turn out when “TGAAAGTTCTCTGGGCTTTTTGATCTTGTCGCCTAGGGAGATTAGAGTATCGGTCGA” was run?
Answer: 1.25 log2 normalized intensity

Question: How did the binding signal turn out when “CTCAGTCATACCACATGGATGGATTCAGATGCCTAGGGAGATTAGAGTATCGGTCGA” was run?
Answer: 0.256 log2 normalized intensity

Question: How did the binding signal turn out when “AGCACCTGAAGAATTTGGACTTTGCACTAAGCCTAGGGAGATTAGAGTATCGGTCGA” was run?
Answer: 9.19 log2 normalized intensity

Question: “GTCAAAAGGTGTATGTGGACTTTCAACTGCGCCTAGGGAGATTAGAGTATCGGTCGA” was tested. Which binding signal did it give?
Answer: 6.13 log2 normalized intensity

Question: “TTGAGCTGGATGACCTTTGTCCTGGCACAAGCCTAGGGAGATTAGAGTATCGGTCGA” was tested. Which binding signal did it give?
Answer: 8 log2 normalized intensity

Question: With “GAGACAACTGCAACAGGAGGACCTCTGGATGCCTAGGGAGATTAGAGTATCGGTCGA” as the sequence, how does the binding signal read?
Answer: -0.854 log2 normalized intensity

Question: “TGCATGGATTTCTCAGTTGAGGAATGGGTAGCCTAGGGAGATTAGAGTATCGGTCGA” was tested. Which binding signal did it give?
Answer: 0.827 log2 normalized intensity

Question: With “CCCGCCTTTGACACAGGCGACCTTCGCTCGGCCTAGGGAGATTAGAGTATCGGTCGA” as the sequence, how does the binding signal read?
Answer: 6.06 log2 normalized intensity

Question: For “GTCCAGAGTTTAAATGACCTCTGCCCTTCCGCCTAGGGAGATTAGAGTATCGGTCGA”, which binding signal is on record?
Answer: 7.43 log2 normalized intensity

Question: “GGAATCTTGCCCTGTCGCCCAGGCTGGAATGCCTAGGGAGATTAGAGTATCGGTCGA” was tested. Which binding signal did it give?
Answer: 1.58 log2 normalized intensity

Question: For “CCCCCACTGCCTGACCCCAAGTAATAGCCGGCCTAGGGAGATTAGAGTATCGGTCGA”, which binding signal is on record?
Answer: 5.69 log2 normalized intensity

Question: “GGACTTGATCCAGGGCAAAGGTCATAATTTGCCTAGGGAGATTAGAGTATCGGTCGA” was tested. Which binding signal did it give?
Answer: 7.95 log2 normalized intensity

Question: For “TACTTTGGACTGGGGACCTGGTCTGAGATAGCCTAGGGAGATTAGAGTATCGGTCGA”, which binding signal is on record?
Answer: 1.25 log2 normalized intensity

Question: With “ACTTCTGAGTTTTATCAGCTTCCCTGAGATGCCTAGGGAGATTAGAGTATCGGTCGA” as the sequence, how does the binding signal read?
Answer: -0.495 log2 normalized intensity

Question: Which binding signal does the source give for “GGAGAGGATGGGGACAAAGGTCAAGAAAGCGCCTAGGGAGATTAGAGTATCGGTCGA” here?
Answer: 6.33 log2 normalized intensity

Question: With “TTTTGAATGACAGTGTCAGGACCTTGCTCCGCCTAGGGAGATTAGAGTATCGGTCGA” as the sequence, how does the binding signal read?
Answer: 2.73 log2 normalized intensity

Question: For “GTAGAGACCTGTCTTCCTGGTGACCTTTGTGCCTAGGGAGATTAGAGTATCGGTCGA”, which binding signal is on record?
Answer: 7.95 log2 normalized intensity

Question: With “GTCCTTCCCAAGTCCTGCATGTGTTCACACGCCTAGGGAGATTAGAGTATCGGTCGA” as the sequence, how does the binding signal read?
Answer: 1.21 log2 normalized intensity

Question: “TGATCCAGGGCAAAGGTCATAATTTGATCCGCCTAGGGAGATTAGAGTATCGGTCGA” was tested. Which binding signal did it give?
Answer: 6.94 log2 normalized intensity

Question: For “CTATGGAACATGGACTTTGAACCTCTCTTCGCCTAGGGAGATTAGAGTATCGGTCGA”, which binding signal is on record?
Answer: 9.09 log2 normalized intensity

Question: “GGTGTGAGAGGGCAAAGGTCACAGCATTAGGCCTAGGGAGATTAGAGTATCGGTCGA” was tested. Which binding signal did it give?
Answer: 7.08 log2 normalized intensity

Question: How did the binding signal turn out when “TGGGTGGGGGAAGTGTGGTCAAGGGTCAGTGCCTAGGGAGATTAGAGTATCGGTCGA” was run?
Answer: 4.76 log2 normalized intensity

Question: Which binding signal does the source give for “GAGACCCATTTTGGACTTTGACCTCCAAAAGCCTAGGGAGATTAGAGTATCGGTCGA” here?
Answer: 11.3 log2 normalized intensity

Question: For “CCTGCATATCCTGACTGCTGACCTTTAAGCGCCTAGGGAGATTAGAGTATCGGTCGA”, which binding signal is on record?
Answer: 5.56 log2 normalized intensity

Question: How did the binding signal turn out when “CTAAGAGATTTGAATATGTACATGGACTTTGCCTAGGGAGATTAGAGTATCGGTCGA” was run?
Answer: 6.92 log2 normalized intensity

Question: With “TGCACTTTACGTAAGATAAGGTGAACATACGCCTAGGGAGATTAGAGTATCGGTCGA” as the sequence, how does the binding signal read?
Answer: 1.09 log2 normalized intensity

Question: For “GGGTCAGAACCTGCCCATGACCTTTGGACTGCCTAGGGAGATTAGAGTATCGGTCGA”, which binding signal is on record?
Answer: 10.8 log2 normalized intensity

Question: “GAAACCCTAAACCTGCAAACCTTTGACCTTGCCTAGGGAGATTAGAGTATCGGTCGA” was tested. Which binding signal did it give?
Answer: 5.96 log2 normalized intensity

Question: “TTCAAAGGACAGACTTTGGACCTGGCCCTCGCCTAGGGAGATTAGAGTATCGGTCGA” was tested. Which binding signal did it give?
Answer: 6.56 log2 normalized intensity

Question: How did the binding signal turn out when “CCTCCTGTGGTAATAAGTTGGTGGACGCTGGCCTAGGGAGATTAGAGTATCGGTCGA” was run?
Answer: 1.13 log2 normalized intensity
